From PubChem
This is a sample that favours compounds with a hit; in the whole collection about 2.9% have one here.
p53 reactivation – mutant p53 re-activation in reporter cells | H1299 p53-A138V BP100-luciferase reporter, luminescence, 24 h | Potency, µM (doses to about 92.2 µM), inactives show at the highest dose activity change, positive = activation, hits mostly activators | 320,000 compounds, 0.063% hits | AID 504706; further: potency means the concentration at half of the fitted maximal effect; % of control where 0% means no effect; nearly all actives have a fitted effect of over 45% in size
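H1299 (p53-null), stable ts p53-A138V + BP100-Luc; 1000 cells/well, Opti-MEM/10% FBS; cpd 4 pt, 1:5; 24 h, 37 deg C, 5% CO2; detection reagent 10 min RT; luminescence.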
GLP-1R inv ag – inverse agonists of human GLP-1 receptor; Potency, µM (highest dose often 38.3 µM), for the others: at the top dose activity change, negative = inhibition, hits mostly inhibitors; P43220; HEK293 GLP-1R CRE-luciferase, luminescence, 24 h; GLP-1R form is constitutively active; 410,000 compounds, 1.6% hits; further: potency means the concentration at half of the fitted maximal effect; on the % scale 0 is the no-effect control and ±100 the full control effect; nearly all actives have a fitted effect of over 55% in size
Target sequence (P43220 whole entry, looked up): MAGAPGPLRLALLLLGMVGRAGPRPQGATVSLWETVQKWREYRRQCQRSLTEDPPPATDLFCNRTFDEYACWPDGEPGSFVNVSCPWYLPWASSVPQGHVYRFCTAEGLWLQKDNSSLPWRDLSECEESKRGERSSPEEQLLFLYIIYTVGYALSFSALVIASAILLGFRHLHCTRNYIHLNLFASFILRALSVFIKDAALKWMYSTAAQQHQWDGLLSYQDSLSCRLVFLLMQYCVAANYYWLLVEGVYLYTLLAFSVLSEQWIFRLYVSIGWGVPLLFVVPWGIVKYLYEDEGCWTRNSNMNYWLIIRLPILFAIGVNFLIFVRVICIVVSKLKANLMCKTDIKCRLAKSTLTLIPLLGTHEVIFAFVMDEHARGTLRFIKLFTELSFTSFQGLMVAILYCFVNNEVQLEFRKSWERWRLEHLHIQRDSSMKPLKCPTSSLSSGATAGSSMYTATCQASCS
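Readout was luciferase luminescence, measured 12 min after detection reagent at room temperature. Beforehand, GLP-1R reporter HEK293 cells had sat 12 h, then received compounds for 24 hr at 37 deg C.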
LDHA inh – LDHA (human) enzyme inhibition | P00338 | purified LDHA, NADH/diaphorase-resazurin fluorescence; stronger effect = lower value | activity change, % (values are at about 110 or 230 µM) | 480,000 compounds, 0.15% hits | AID 1347041; in the data active means activity change below about -30%; inconclusive means mostly about -25% to -30%;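 further: plate controls were DMSO wells for no effect and wells without enzyme for full effect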
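Human LDH5 at 2 nM final in Tris HCl pH 7.4 with 0.06 mM NADH and 0.2 mM pyruvate, reacted 5 minutes at room temperature. Remaining NADH coupled via diaphorase/resazurin; resorufin fluorescence read at 0 and 20 minutes, normalized to enzyme-free and DMSO wells.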
ClpP mod – qHTS Assay for Activators of ClpP; 340,000 compounds, 1.9% hits; ATP-dependent Clp protease proteolytic subunit (Bacillus subtilis (strain 168)), P80244; purified B. subtilis ClpP, FRET peptide cleavage, 20 min; Potency, µM (top dose mostly 57.5 µM), for inactives: at the highest dose activity change, negative = active; AID 651965, 2013; active means well fitted falling curve with a large enough effect; inconclusive means small, poorly fitted or top-dose-only effect; inactive means no such curve, though single readings can be large or run the other way; further: potency means the concentration at half of the fitted maximal effect; the source files actives as falling curves though it sought activators and does not explain the sign; nearly all actives have a fitted effect of over 65% in size
Target sequence (P80244 whole entry, looked up): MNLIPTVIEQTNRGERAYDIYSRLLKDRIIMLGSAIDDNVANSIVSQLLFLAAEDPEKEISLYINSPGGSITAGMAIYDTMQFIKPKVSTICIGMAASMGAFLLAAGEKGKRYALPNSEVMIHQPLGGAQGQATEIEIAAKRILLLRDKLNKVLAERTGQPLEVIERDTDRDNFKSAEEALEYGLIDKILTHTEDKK
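FRET quenching reversal measured ClpP activation: 10 microg/mL B. subtilis ClpP at pH 8 with the FRET-FV decapeptide, read at 430 nm after 320 nm excitation. The 20-min minus 0-min signal was scaled between DMSO/no-enzyme wells and ADEP (5.8 microM final).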
GLP1R cytotox – cytotoxic in the GLP-1 receptor inverse agonist counter-screen. HEK293 cAMP-luciferase reporter cells, luminescence, 24 h. Potency, µM (highest dose often 38.3 µM), for the others: at the top dose activity change, negative = inhibition, hits mostly inhibitors. 410,000 compounds, 0.13% hits;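 further: loss of luciferase light is scored as toxicity; potency means the concentration at half of the fitted maximal effect; on the % scale 0 is the no-effect control and ±100 the full control effect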
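Seeding density was 200 cells/uL; after overnight-length (12 h) culture, 23 nL compounds went on for 24 h at 37 °C. Readout used a luciferase detection reagent, luminescence taken after 12 min at room temperature.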
GLP-1R agonist – agonists of human GLP-1 receptor; 380,000 compounds, 0.007% hits; P43220; Potency, µM (highest dose often 45.6 µM), for inactives: top-dose activation, hits mostly activators; HEK293 GLP-1R CRE-luciferase, luminescence, 4-6 h; cells express a hypersensitive GLP-1R form; further: potency means the concentration at half of the fitted maximal effect; % of control where 0% means no effect
The depositor's hits bear a star; i = inactive; ? = inconclusive; . = no result given; [ ] = remark or other dose. Unless noted, the call rests on the fitted dose curve; in most records, active means well fitted curve in the direction sought with a large enough effect; inconclusive means small, poorly fitted or top-dose-only effect, or another doubt; inactive means no such curve, though single readings can be large; an effect the other way counts as inactive or inconclusive.

SMILES	p53 reactivation	GLP-1R inv ag	LDHA inh	ClpP mod	GLP1R cytotox	GLP-1R agonist
CCOC(=O)C1=C(CC)Nc2ccccc2N/C1=N\S(=O)(=O)c1ccc(C(=O)OCC)cc1	-2.9%	-13.3%	-5.2	.	-4.1%	10.9%
CC(C)S(=O)(=O)c1oc(-c2ccc(F)cc2)nc1S(=O)(=O)c1ccccc1	.	?	2.1	-11.9%	?	.
COCCCn1c(C)cc(C(=O)COC(=O)C23CC4CC(CC(O)(C4)C2)C3)c1C	?	?	2.0	28.2µM*	-1.1%	-3.9%
CC(C)(C)c1ccc(/C=N/c2sc3c(c2C#N)CCCC3)cc1	.	.	10.2	.	.	.
O=C1C(=O)N(CCCn2ccnc2)C(c2ccccn2)/C1=C(/O)c1ccccc1 (centres undefined)	-2.7%	.	.	.	.	.
C[C@H](CO)N1C[C@H](C)[C@H](CN(C)S(=O)(=O)c2cn(C)cn2)Oc2ccc(NC(=O)Nc3ccc(C(F)(F)F)cc3)cc2CC1=O	12.4%	?	0.7	0.7%	-14.3%	-1.2%
CCOC(=O)c1ccc(NC(=O)c2ccccc2-c2ccccc2)cc1	.	.	-5.5	.	.	.
COc1cccc(C(=O)NC(=O)Nc2ccc(-n3nc(C(F)(F)F)cc3C(F)(F)F)cc2)c1	.	13.1%	-1.1	0.5%	3.5%	.
CC(=O)Nc1ccc(NC(=O)C(C)OC(=O)c2cccc(S(=O)(=O)N3CCCCC3)c2)cc1 (centres undefined)	-6.1%	6.7%	3.3	28.2µM*	-10.1%	-0.1%
FC(F)(F)COc1nc(OCC(F)(F)F)nc(N2CCN(c3ccccc3)CC2)n1	0.6%	5.01µM*	-3.7	-0.9%	-19.8%	-0.8%
O=C(Nc1cccn(Cc2ccccc2)c1=O)NC1CCCCC1	8.0%	8.0%	3.8	20µM*	0.8%	-3.1%
CCc1cc(C(=O)Nc2cc(S(=O)(=O)N(CC)CC)ccc2N2CCOCC2)sc1C	-1.7%	7.94µM*	-4.8	?	-1.6%	5.4%
O=C(CCSc1nnc2ccccn12)Nc1ccc(F)cc1	18.2%	3.4%	-2.6	28.2µM*	-12.8%	3.2%
Cc1cc(C)c(C#N)c(SCc2ccc(C(=O)O)cc2)n1	7.9%	5.3%	-6.8	.	0.0%	2.8%
CCOC1CSc2sc(=S)sc2S1 (centres undefined)	.	.	-6.8	.	.	.
COc1ccc(C2Nc3ccccc3C(=O)N2Cc2ccco2)cc1COc1ccc(F)cc1 (centres undefined)	-12.7%	10µM*	-0.7	25.1µM*	-8.4%	-13.9%
CCOc1ccc(C(=O)NCC(c2cccs2)N2CCOCC2)cc1 (centres undefined)	-2.9%	-8.8%	-2.9	2.8%	2.9%	5.8%
Cc1ccc(S(=O)(=O)c2c(N)n(NC(=O)c3ccco3)c3nc4ccccc4nc23)cc1	-4.3%	-0.1%	3.7	8.91µM*	0.7%	-4.2%
CCOc1cc2[nH]c(=O)n(CCCCCC(=O)NC3CCCC3)c(=O)c2cc1OCC	2.0%	1.3%	-2.3	3.9%	8.3%	-3.2%
CC(C)(C)OC(=O)NCC(=O)O	.	.	2.8	.	.	.
Cc1cc(NC(=O)CSc2nc3c([nH]c4ccccc43)c(=O)n2-c2cccc(C(F)(F)F)c2)no1	12.9%	?	-1.4	28.2µM*	?	-17.1%
CCc1c(C)c(C#N)c2nc3ccccc3n2c1NCC1CCCO1 (centres undefined)	-7.2%	6.8%	-2.2	4.0%	69.2%	3.3%
O=C1Nc2ccc(Cl)cc2C12Nc1ccccc1-c1nnc(SCc3ccccc3F)nc1O2 (centres undefined)	27.8%	4.7%	11.4	53.4%	-10.5%	-5.0%
CCOC(=O)c1[nH]c2ccc(OC)cc2c1NC(=O)OC	-2.5%	12.0%	4.1	28.2µM*	-3.6%	4.0%
O=C(Nc1ccc2c(c1)C(=O)NC2=O)c1cc(Cl)ccc1Cl	4.8%	9.3%	-11.1	31.6µM*	9.5%	-5.5%
SMILES	p53 reactivation	GLP-1R inv ag	LDHA inh	ClpP mod	GLP1R cytotox	GLP-1R agonist
Cc1ccc(OCc2ccc(-c3nc(C#N)c(N4CCC(C)CC4)o3)o2)cc1	.	?	-1.4	4.2%	15.4%	.
CCCCCn1c(C)c2c(OCC)cccc(=O)c2c1C	-3.7%	10µM*	-0.4	-1.2%	2.6%	16.6%
O=c1[nH]c2ccccc2nc1NCCN1CCOCC1	-8.6%	17.3%	-10.4	31.6µM*	0.8%	2.3%
Cc1ccc([C@H]2C(C#N)=C(N)Oc3cc(C)oc(=O)c32)o1	20.4%	-5.5%[7.66 µM]	-0.3	.	-0.6%[7.66 µM]	-2.7%
CCCCCC(=O)Nc1ccc(S(=O)(=O)Nc2nccnc2OC)cc1	-5.2%	21.6%	-5.9	25.1µM*	6.9%	-0.3%
COc1ccc(CNC(=O)c2cccc(-c3ccc(C)c4ccccc34)n2)cc1	-0.6%	?	-1.6	25.1µM*	-12.3%	19.7%
Cc1nc2c(C(=O)O)cnn2c(C)c1Cc1ccccc1	.	-1.2%	-1.7	-16.7%	-6.5%	.
CNC(=O)Cn1ccc2cc(S(=O)(=O)N3CCCCC3)ccc21	.	.	-0.9	.	.	.
Cc1cc(C)nc(Nc2nc(C)c3cc4c(cc3n2)OCO4)n1	-23.5%	-4.8%	-6.1	15.8µM*	?	-3.4%
O=C(COC(=O)c1ccccc1NCCO)NCCC1=CCCCC1	11.1%	?	1.0	25.1µM*	24.0%	1.0%
CCCc1cc(=O)oc2c(C)c(OCc3nn[nH]n3)ccc12	-6.7%	13.4%	-3.6	3.8%	-6.8%	-5.7%
Cc1cc(C)cc(OCC(=O)N(Cc2cccs2)c2ccc(Cl)cc2)c1	.	10µM*	-0.3	-1.1%	-6.8%	.
CC(=O)Nc1cccc(N/C(N)=N/c2nc(C)cc(C)n2)c1	-3.2%	-19.5%	-5.5	-3.4%	5.4%	-0.7%
COc1ccc(Oc2coc3cc(OC(=O)/C=C/c4ccccc4)ccc3c2=O)cc1	-7.1%	-8.2%	-6.7	25.1µM*	2.4%	-11.3%
COc1cc2[nH]c(=O)c(C(=O)NCCCN3CCCCC3)c(O)c2cc1OC	-3.3%	3.4%	7.4	3.55µM*	17.7%	-6.9%
Fc1ccc2c(c1)Sc1ccc(Cl)cc1CC2N1CCN(CCC2OCCO2)CC1 (centres undefined)	.	3.55µM*	-3.4	.	?	16.8%
CCN(CC(=O)NCc1ccc(Cl)cc1)C(=O)COc1ccc(Cl)cc1Br	-3.6%	11.2µM*	-1.1	-0.4%	-3.1%	-1.9%
Cc1onc(-c2c(Cl)cccc2Cl)c1C(=O)N1CCN(c2ccc(F)cc2)CC1	-3.6%	12.6µM*	-2.2	.	-14.6%	11.3%
